The target of one test is PUM1 PUF domain R1-RRS (Homo sapiens, UniProt Q14671 828-1176, S863R;Q867S). Put plainly: yeast three-hybrid, YBZ-1, SC-Leu-His + 0.5 mM 3-AT, 4 days. As to conditions: tags: N-Gal4 AD-HA kept; label: inside an RPR1-promoter hybrid RNA with tandem MS2 sites; ssRNA. The method in brief: (§1)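 The interaction score is the log change in how often each variant appears, from input to selection. Frequencies came from PCR-amplified, Illumina-sequenced repeat regions of Pumilio-1 PUF domain libraries grown in strain YBZ-1 (LexA–MS2 coat fusion, HIS3 reporter) alongside matching RNA elements. Input plates were SC-Leu and selection plates were SC-Leu-His + 0.5 mM 3-AT, each for four days, and the log2 calculation used a pseudocount of 1 where a variant was absent.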
Chain of PUM1 PUF domain R1-RRS (Q14671 828-1176 S863R/Q867S): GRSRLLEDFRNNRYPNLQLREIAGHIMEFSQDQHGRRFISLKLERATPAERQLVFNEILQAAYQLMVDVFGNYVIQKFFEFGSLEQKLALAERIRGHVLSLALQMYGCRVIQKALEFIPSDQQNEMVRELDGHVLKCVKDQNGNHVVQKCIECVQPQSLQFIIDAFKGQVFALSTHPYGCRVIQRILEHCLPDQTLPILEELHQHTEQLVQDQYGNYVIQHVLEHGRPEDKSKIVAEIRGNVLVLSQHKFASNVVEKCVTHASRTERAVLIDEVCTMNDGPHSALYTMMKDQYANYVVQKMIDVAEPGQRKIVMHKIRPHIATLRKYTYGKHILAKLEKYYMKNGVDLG
On to “GGCUAGAACUAGUGGAUCCCCCGGCGCCCGGCGGCUCGAGCCCGGGUAAGUGUAAAUCGUCUGCAUGCCGCCGGGCGCCAUGCCUGCAGGUCGACUCUAGAAAACAUG”, for which the binding signal was 5.02 log2 enrichment (interaction score).

Regarding “GGCUAGAACUAGUGGAUCCCCCGGCGCCCGGCGGCUCGAGCCCGGGUAAGUGUAAAUUGUCUGCAUGCCGCCGGGCGCCAUGCCUGCAGGUCGACUCUAGAAAACAUG”, the binding signal was 3.16 log2 enrichment (interaction score).

For the sequence “GGCUAGAACUAGUGGAUCCCCCGGCGCCCGGCGGCUCGAGCCCGGGUAAGUGUAAAUGGUCUGCAUGCCGCCGGGCGCCAUGCCUGCAGGUCGACUCUAGAAAACAUG”, the binding signal was 2.51 log2 enrichment (interaction score).

The target in another test is PUM1 PUF domain R4-CMV (Homo sapiens, UniProt Q14671 828-1176, N971C;H972M;Q975V). The test is described as above. As to conditions: tags: N-Gal4 AD-HA kept; label: inside an RPR1-promoter hybrid RNA with tandem MS2 sites; ssRNA. The essentials: as §1
Chain of PUM1 PUF domain R4-CMV (Q14671 828-1176 N971C/H972M/Q975V): as the sequence (Q14671 828-1176 S863R/Q867S) above, with R36S, S40Q, N144C, H145M, Q148V counted along it
Consider “GGCUAGAACUAGUGGAUCCCCCGGCGCCCGGCGGCUCGAGCCCGGGUAAGUGUAAAUAGUCUGCAUGCCGCCGGGCGCCAUGCCUGCAGGUCGACUCUAGAAAACAUG”, for which the binding signal is 2.52 log2 enrichment (interaction score).

Regarding “GGCUAGAACUAGUGGAUCCCCCGGCGCCCGGCGGCUCGAGCCCGGGUAAGUGUAUAUAGUCUGCAUGCCGCCGGGCGCCAUGCCUGCAGGUCGACUCUAGAAAACAUG”, the binding signal was 3.68 log2 enrichment (interaction score).

As for “GGCUAGAACUAGUGGAUCCCCCGGCGCCCGGCGGCUCGAGCCCGGGUAAGUGUACAUAGUCUGCAUGCCGCCGGGCGCCAUGCCUGCAGGUCGACUCUAGAAAACAUG”, the binding signal was 1.08 log2 enrichment (interaction score).

The values are drawn from article PMC8384837, “Expanding the binding specificity for RNA recognition by a PUF domain”.
